# Measured values: ChEMBL document CHEMBL4513216, “Probing the Open Global Health Chemical Diversity Library for Multistage-Active Starting Points for Next-Generation Antimalarials” (ACS Infect Dis, 2020)
# Hit rate of the full screen: of about 69,000 compounds, about 8,600 (12%) showed an effect of 50% or more. This is one part of a sample in which strong results are shown more often than they occur.
# Test system: Plasmodium berghei
# Assay: Screen against P. berghei liver stage (PbLuc), transformed with Luciferase, at 10uM
# Type: functional, HepG2
# Settings: tested at 10 uM
row,Structure (SMILES),INHIBITION
1,CS(=O)(=O)c1snnc1C1CCN(Cc2ccncc2)CC1,67.7%
2,CC(C)N1CCC(CC(=O)NC(C(=O)O)c2cccc(F)c2)CC1 (stereo not drawn),36.7%
3,COCC1N(C(=O)c2ccc3c(c2)OCCCO3)C2CCC1(O)CC2 (stereo not drawn),-35.3%
4,COc1ccc(N(C(=O)c2cnc(C)cn2)C(C)C)cc1F,62.4%
5,Cc1cc(C)n(-c2ccc(C(C)NS(=O)(=O)CCCS(C)(=O)=O)cc2)n1 (stereo not drawn),47.4%
6,CC[C@@]1(O)CCN(CCCOc2ccc(C(N)=O)cc2)C[C@H]1O,50.5%
7,COc1ncc(-c2ccc(NC(C)=O)cc2)c(OC)n1,14%
8,CC(NC(=O)CCCN(C)C)c1cn(-c2ccccc2)nn1 (stereo not drawn),21.8%
9,CN1CCCn2c(nc(CNC(=O)c3nccn3C)cc2=O)C1,13.7%
10,O=C(C1CC(F)(F)C1)N1C[C@@H]2CN(Cc3ccoc3)CCO[C@@H]2C1,-35.1%
11,Cc1nn(C)c2ncnc(N3CCC(O)(CN4CCCC4)CC3)c12,30%
12,CC(C)n1cc(CN2CCCN(C(=O)CN3CCCC3=O)CC2)cn1,33.7%
13,Cc1cccc(C(C)C)c1NC(=O)CN(C)C(C)c1nccs1 (stereo not drawn),73.6%
14,COCC(=O)N1CC[C@H]2N(C)CC[C@@]2(C(=O)Nc2ccccc2)CC1,3.25%
15,CNC(=O)CSc1cnn(CC(=O)Nc2cccc(Cl)c2C)c(=O)c1Cl,45.7%
16,Cc1ccc(-n2cc3[nH]c(=O)n(C(C)C)n3c2=O)cc1,0.266%
17,O=C(Nc1ccc2c(c1)OCO2)c1ccc(N2CCCC2)nn1,43.8%
18,CCC(C)NC(=O)CS(=O)(=O)Cc1nc(-c2cccs2)no1 (stereo not drawn),46.4%
19,Cc1c(CN2CC[C@@H](N3CCC(O)CC3)[C@H](O)C2)[nH]c2ccc(Cl)cc12,36.2%
20,Cc1nc[nH]c1CN1CCC2(CC1)CC(Nc1ncccn1)CO2 (stereo not drawn),27.6%
21,CCCn1ncc(C(=O)N2CCN(C3CCCC3)CC2)c1C,-39.2%
22,COc1cc2nc3n(c(=O)c2cc1OC)CCN(C(=O)C(C)(C)C)CC3,32.3%
23,Cn1c(=O)oc2ccc(S(=O)(=O)N3CCC(c4ccccc4)C3)cc21 (stereo not drawn),-5.26%
24,COc1ccc(NC(=O)c2ccc[nH]2)c(N2CCN(C(C)=O)CC2)n1,6.8%
25,COc1ccc(C(=O)N2CCCC(NC(=O)C(C)C)C2)c(O)c1 (stereo not drawn),-9.19%
26,Cc1ccccc1CN(CCN(C)C)Cc1ccc(O)c(C(=O)O)c1,29.2%
27,Cc1csc(CCNC(=O)N2CCC(NC(=O)OC(C)(C)C)CC2)n1,13.3%
28,O=C(NCc1ccco1)[C@@]12CCO[C@@H]1CCN(Cc1ccccn1)C2,-34.7%
